Reference: the supplement of paper PMC11172423
Values without a mark were called inactive.

test system: Falciformispora senegalensis CBS197.79; assay: growth relative to untreated control; higher = less inhibition, active = 20 or less; conditions: 100 µM
Outline: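 Hyphal fragments of M. mycetomatis MM55 or F. senegalensis CBS197.79 were suspended in colourless RPMI 1640 with L-glutamine and MOPS at 68–72% transmission at 660 nm. They were exposed in 96-well plates to compound at 100 or 25 µM for 7 days at 37 °C. Viability was read with MTS (2 h, 490 nm) or resazurin (600 nm). Growth is metabolic activity relative to the untreated growth control, both corrected with a medium-plus-dye blank.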

Compound | growth
CC1(C)C(/C=C(\Cl)c2ccc(Cl)cc2)C1C(=O)OC(C#N)c1ccc(F)c(Oc2ccccc2)c1 (configuration not stated) | 93.3%
N#Cc1nn(-c2c(Cl)cc(C(F)(F)F)cc2Cl)c(N)c1S(=O)C(F)(F)F (configuration not stated) | 88.4%
O=[N+]([O-])/N=C1\NCCN1Cc1ccc(Cl)nc1 | 86.5%
N#CCNC(=O)c1cnccc1C(F)(F)F | 87.5%
CCc1nn(C)c(C(=O)NCc2ccc(Oc3ccc(C)cc3)cc2)c1Cl | 79.9%
CN(C)CCn1c(Nc2cc(Cl)cc(C(F)(F)F)c2)nc2cnc(NC3CCCC3)cc21 | 105%
ClC1=C(Cl)[C@@]2(Cl)[C@H]3C[C@@H](Cl)[C@H](Cl)[C@H]3[C@@]1(Cl)C2(Cl)Cl | 78.3%
CC1(C)C(C=C(Cl)Cl)C1C(=O)OC(C#N)c1ccc(F)c(Oc2ccccc2)c1 (configuration not stated) | 73.5%
CCOP(=S)(OCC)Oc1cc(C)nc(C(C)C)n1 | 88.9%
CC[C@H]1CN2CCc3cc(OC)c(OC)cc3[C@@H]2C[C@@H]1C[C@H]1NCCc2cc(OC)c(OC)cc21 | 18.3% (active)
O=C(NC(=O)c1c(F)cccc1F)Nc1ccc(Cl)c(Oc2ncc(C(F)(F)F)cc2Cl)c1 | 84%
CCN(Cc1ccc(Cl)nc1)/C(=C/[N+](=O)[O-])NC | 89.6%
O=[N+]([O-])/C=C1\NCCCS1 | 93.8%
Cc1nc(N(C)C)nc(OC(=O)N(C)C)c1C | 87.9%
CC1(C)CNC(=NN=C(C=Cc2ccc(C(F)(F)F)cc2)C=Cc2ccc(C(F)(F)F)cc2)NC1 | 107%
CC(C)Nc1cc2c(cn1)nc(Nc1cc(Cl)cc(C(F)(F)F)c1)n2C1CCNC1 (configuration not stated) | 28.6%
NCCc1cn(S(=O)(=O)c2c(Cl)nc3sccn23)c2ccccc12 | 11.5% (active)
CC(C)=CC1C(C(=O)OCN2C(=O)C3=C(CCCC3)C2=O)C1(C)C (configuration not stated) | 100%
C[C@@H]1C[C@@H]([C@H](O)CC2CC(=O)NC(=O)C2)C(=O)[C@@H](C)C1 | 101%

Compound | growth
COc1ccc(Cc2nccc3cc(OC)c(OC)cc23)cc1OC | 104%
CC[C@@H](C(=O)[C@@H](C)[C@@H](O)[C@H](C)[C@@H]1O[C@@H]([C@@H](CC)C(=O)O)CC[C@@H]1C)[C@H]1O[C@]2(C=C[C@@H](O)[C@]3(CC[C@@](C)([C@H]4CC[C@](O)(CC)[C@H](C)O4)O3)O2)[C@H](C)C[C@@H]1C | 102%
CCOCn1c(-c2ccc(Cl)cc2)c(C#N)c(Br)c1C(F)(F)F | 76.5%
CCOP(=S)(OCC)Oc1nc(Cl)c(Cl)cc1Cl | 69%
Cc1sc2c(c1C)C(c1ccc(Cl)cc1)=N[C@@H](CC(=O)OC(C)(C)C)c1nnc(C)n1-2 | 97.4%
CNC(=O)Oc1ccccc1OC(C)C | 97.7%
COP(=S)(OC)Oc1ccc(Sc2ccc(OP(=S)(OC)OC)cc2)cc1 | 92.8%
CC(C)(C)Nc1cc2c(cn1)nc(Nc1cc(Cl)cc(C(F)(F)F)c1)n2C1CCNC1 (configuration not stated) | 14.1% (active)
CC(C)(C#N)NC(=O)c1cc(Cl)cc(Cl)c1NC(=O)c1cc(Cl)nn1-c1ncccc1Cl | 94.6%
FC(F)(F)c1cc(Cl)cc(Nc2nc3cnc(OC4CCC4)cc3n2[C@@H]2CCNC2)c1 | 108%
CN1C(=O)C(C(=O)Nc2ccc(Cl)c(Cl)c2)C(=O)N(C)C1=O | 84.5%
CN1C2CCC1CC(C#N)C2 (configuration not stated) | 85.8%
CC1(C)C(C=C(Cl)Cl)C1C(=O)OCc1cccc(Oc2ccccc2)c1 (configuration not stated) | 98.3%
CNC(=O)c1cc(Cl)cc(C)c1NC(=O)c1cc(Br)nn1-c1ncccc1Cl | 94.4%
CC1(Nc2ncc3nc(Nc4cc(Cl)cc(C(F)(F)F)c4)n(C4CCNC4)c3n2)CC1 (configuration not stated) | 52.1%
CN/C(=N\[N+](=O)[O-])NCc1cnc(Cl)s1 | 85.7%
CCS(=O)c1c(C#N)nn(-c2c(Cl)cc(C(F)(F)F)cc2Cl)c1N (configuration not stated) | 83.7%
CCOc1ccc(C(C)(C)COCc2cccc(Oc3ccccc3)c2)cc1 | 39.3%
